Laboratory results from PubChem BioAssay AID1159580 (chemical genetic matrix, 2015).
The campaign covered roughly 5,500 compounds. About 2,000 (36%) were called active. Roughly 18% stayed inconclusive and do not appear here. Rule as the data show it: active = normalized growth mostly below about 0.91 (no sharp cut-off); inconclusive = no clear call, values can overlap the other calls; inactive = mostly above about 0.92. The list shows a part of the results.

Experiment: chemical genetic growth profiling, strain panel (AID 1159580);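 also: tested at 20 µM; growth read once vehicle control cultures reached saturation at 30 °C; 1 = growth at the plate median or of vehicle wells; lower values mean less growth of the strain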
Conditions: growth OD

Measured: normalized growth

Oc1c(I)cc(I)c2cccnc12
active: S. cerevisiae deletion strains, locus YJL187C, strain SWE1, stronger effect = lower value 0.0737 | S. cerevisiae deletion strains, locus YJR043C, strain POL32, stronger effect = lower value 0.08 | S. cerevisiae deletion strains, locus YJR066W, strain TOR1, stronger effect = lower value 0.106 | S. cerevisiae deletion strains, locus YKL009W, strain mrt4, stronger effect = lower value 0.274 | S. cerevisiae deletion strains, locus YKL068W, stronger effect = lower value 0.479 | S. cerevisiae deletion strains, locus YKL085W, strain MDH1 (second series), stronger effect = lower value 0.253 | S. cerevisiae deletion strains, locus YKL085W, strain MDH1, stronger effect = lower value 0.253 | S. cerevisiae deletion strains, locus YKL160W, strain elf1, stronger effect = lower value 0.0775 | S. cerevisiae deletion strains, locus YKL190W, strain CNB1, stronger effect = lower value 0.0667 | S. cerevisiae deletion strains, locus YKR001C, strain vps1, stronger effect = lower value 0.1 | S. cerevisiae deletion strains, locus YKR026C, strain gcn3, stronger effect = lower value 0.0967 | S. cerevisiae deletion strains, locus YKR091W, strain srl3, stronger effect = lower value 0.129 | S. cerevisiae deletion strains, locus YLL001W, strain dnm1, stronger effect = lower value 0.085 | S. cerevisiae deletion strains, locus YLL026W, stronger effect = lower value 0.652 | S. cerevisiae deletion strains, locus YLL041C, strain sdh2, stronger effect = lower value 0.083 | S. cerevisiae deletion strains, locus YLR027C, strain aat2, stronger effect = lower value 0.0875 | S. cerevisiae deletion strains, locus YLR039C, strain RIC1, stronger effect = lower value 0.156 | S. cerevisiae deletion strains, locus YLR058C, strain SHM2, stronger effect = lower value 0.0693 | S. cerevisiae deletion strains, locus YLR102C, strain apc9, stronger effect = lower value 0.0939 | S. cerevisiae deletion strains, locus YLR113W, strain HOG1, stronger effect = lower value 0.128 | S. cerevisiae deletion strains, locus YLR221C, strain rsa3, stronger effect = lower value 0.118 | S. cerevisiae deletion strains, locus YLR258W, strain gsy2, stronger effect = lower value 0.0729 | S. cerevisiae deletion strains, locus YLR262C, strain YPT6 (second series), stronger effect = lower value 0.109 | S. cerevisiae deletion strains, locus YLR262C, strain YPT6, stronger effect = lower value 0.184 | S. cerevisiae deletion strains, locus YLR268W, strain sec22, stronger effect = lower value 0.104 | S. cerevisiae deletion strains, locus YLR320W, strain mms22, stronger effect = lower value 0.111 | S. cerevisiae deletion strains, locus YLR330W, strain CHS5, stronger effect = lower value 0.0767 | S. cerevisiae deletion strains, locus YLR342W, strain FKS1 (second series), stronger effect = lower value 0.0828 | S. cerevisiae deletion strains, locus YLR342W, strain FKS1, stronger effect = lower value 0.0814 | S. cerevisiae deletion strains, locus YLR357W, strain rsc2, stronger effect = lower value 0.178 | S. cerevisiae deletion strains, locus YLR370C, strain arc18, stronger effect = lower value 0.0851 | S. cerevisiae deletion strains, locus YLR371W, strain rom2, stronger effect = lower value 0.137 | S. cerevisiae deletion strains, locus YLR384C, strain iki3, stronger effect = lower value 0.0849 | S. cerevisiae deletion strains, locus YLR418C, strain cdc73, stronger effect = lower value 0.16 | S. cerevisiae deletion strains, locus YML016C, strain PPZ1, stronger effect = lower value 0.0635 | S. cerevisiae deletion strains, locus YML032C, strain rad52, stronger effect = lower value 0.115 | S. cerevisiae deletion strains, locus YML120C, strain ndi1, stronger effect = lower value 0.0935 | S. cerevisiae deletion strains, locus YML124C, strain tub3, stronger effect = lower value 0.0977 | S. cerevisiae deletion strains, locus YMR058W, strain fet3, stronger effect = lower value 0.0746 | S. cerevisiae deletion strains, locus YMR078C, strain ctf18, stronger effect = lower value 0.11 | S. cerevisiae deletion strains, locus YMR125W, strain sto1, stronger effect = lower value 0.112 | S. cerevisiae deletion strains, locus YMR129W, stronger effect = lower value 0.256 | S. cerevisiae deletion strains, locus YMR205C, strain PFK2, stronger effect = lower value 0.108 | S. cerevisiae deletion strains, locus YMR223W, strain ubp8, stronger effect = lower value 0.108 | S. cerevisiae deletion strains, locus YMR231W, strain pep5, stronger effect = lower value 0.105 | S. cerevisiae deletion strains, locus YMR307W, strain GAS1, stronger effect = lower value 0.145 | S. cerevisiae deletion strains, locus YNL067W, strain RPL9B, stronger effect = lower value 0.0655 | S. cerevisiae deletion strains, locus YNL071W, strain lat1, stronger effect = lower value 0.236 | S. cerevisiae deletion strains, locus YNL183C, strain NPR1, stronger effect = lower value 0.103 | S. cerevisiae deletion strains, locus YNL209W, strain ssb2, stronger effect = lower value 0.0737 | S. cerevisiae deletion strains, locus YNL233W, strain BNI4, stronger effect = lower value 0.073 | S. cerevisiae deletion strains, locus YNL248C, strain rpa49, stronger effect = lower value 0.11 | S. cerevisiae deletion strains, locus YNL250W, strain rad50, stronger effect = lower value 0.0949 | S. cerevisiae deletion strains, locus YNL271C, strain bni1, stronger effect = lower value 0.177 | S. cerevisiae deletion strains, locus YNL298W, strain CLA4, stronger effect = lower value 0.271 | S. cerevisiae deletion strains, locus YNL307C, strain MCK1, stronger effect = lower value 0.115 | S. cerevisiae deletion strains, locus YNL322C, strain KRE1 (second series), stronger effect = lower value 0.128 | S. cerevisiae deletion strains, locus YNL322C, strain KRE1, stronger effect = lower value 0.0647 | S. cerevisiae deletion strains, locus YNR049C, strain mso1, stronger effect = lower value 0.0812 | S. cerevisiae deletion strains, locus YNR052C, strain pop2, stronger effect = lower value 0.0966 | S. cerevisiae deletion strains, locus YOL147C, strain pex11, stronger effect = lower value 0.0953 | S. cerevisiae deletion strains, locus YOR001W, strain rrp6, stronger effect = lower value 0.21 | S. cerevisiae deletion strains, locus YOR061W, strain CKA2, stronger effect = lower value 0.0666 | S. cerevisiae deletion strains, locus YOR069W, strain VPS5, stronger effect = lower value 0.0731 | S. cerevisiae deletion strains, locus YOR070C, strain gyp1, stronger effect = lower value 0.575 | S. cerevisiae deletion strains, locus YOR080W, strain dia2, stronger effect = lower value 0.09 | S. cerevisiae deletion strains, locus YOR083W, strain WHI5, stronger effect = lower value 0.112 | S. cerevisiae deletion strains, locus YOR106W, strain vam3, stronger effect = lower value 0.0906 | S. cerevisiae deletion strains, locus YOR136W, strain idh2, stronger effect = lower value 0.156 | S. cerevisiae deletion strains, locus YOR144C, strain elg1, stronger effect = lower value 0.0898 | S. cerevisiae deletion strains, locus YOR184W, strain ser1, stronger effect = lower value 0.133 | S. cerevisiae deletion strains, locus YOR231W, strain MKK1, stronger effect = lower value 0.14 | S. cerevisiae deletion strains, locus YOR265W, strain rbl2, stronger effect = lower value 0.0593 | S. cerevisiae deletion strains, locus YOR270C, strain vph1, stronger effect = lower value 0.129 | S. cerevisiae deletion strains, locus YOR290C, strain snf2, stronger effect = lower value 0.0939 | S. cerevisiae deletion strains, locus YOR316C, strain cot1, stronger effect = lower value 0.0886 | S. cerevisiae deletion strains, locus YPL051W, strain arl3, stronger effect = lower value 0.0895 | S. cerevisiae deletion strains, locus YPL078C, strain atp4, stronger effect = lower value 0.0936 | S. cerevisiae deletion strains, locus YPL106C, strain sse1, stronger effect = lower value 0.16 | S. cerevisiae deletion strains, locus YPL240C, strain hsp82, stronger effect = lower value 0.0764 | S. cerevisiae deletion strains, locus YPL256C, strain CLN2, stronger effect = lower value 0.15 | S. cerevisiae deletion strains, locus YPR119W, strain clb2, stronger effect = lower value 0.0998 | S. cerevisiae deletion strains, locus YPR141C, strain kar3, stronger effect = lower value 0.235 | S. cerevisiae deletion strains, locus YPR163C, strain tif3, stronger effect = lower value 0.107 | S. cerevisiae deletion strains, locus YPR167C, strain met16, stronger effect = lower value 0.103 | S. cerevisiae deletion strains, strain wtn01, stronger effect = lower value 0.116 | S. cerevisiae strains, strain wild type, stronger effect = lower value 0.0715
inactive: S. cerevisiae deletion strains, locus YOL012C, strain htz1 0.333
